Test results published in PubChem BioAssay AID1159580 (chemical genetic matrix, 2015).
The whole screen tested about 5,500 compounds, of which about 2,000 (36%) were called active. Roughly 18% stayed inconclusive and do not appear here. No stated cut-off is given here; in the data, active means normalized growth mostly below about 0.91 (no sharp cut-off); inconclusive means no clear call, values can overlap the other calls; inactive means mostly above about 0.92. Some of the results follow.

Test: chemical genetic growth profiling, strain panel (AID 1159580);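 further: tested at 20 µM; growth read once vehicle control cultures reached saturation at 30 °C; 1 = growth at the plate median or of vehicle wells; lower values mean less growth of the strain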
Details: growth OD

Measured: normalized growth

CC(C)(Sc1cc(C(C)(C)C)c(O)c(C(C)(C)C)c1)Sc1cc(C(C)(C)C)c(O)c(C(C)(C)C)c1
inactive: S. cerevisiae deletion strains, locus YJR075W, strain HOC1, hits give low values 1.01 | S. cerevisiae deletion strains, locus YKL068W, hits give low values 1.01 | S. cerevisiae deletion strains, locus YKL085W, strain MDH1 (second series), hits give low values 1.05 | S. cerevisiae deletion strains, locus YKL085W, strain MDH1, hits give low values 1.05 | S. cerevisiae deletion strains, locus YKL160W, strain elf1, hits give low values 0.99 | S. cerevisiae deletion strains, locus YKL190W, strain CNB1, hits give low values 1.01 | S. cerevisiae deletion strains, locus YKR001C, strain vps1, hits give low values 1.02 | S. cerevisiae deletion strains, locus YKR026C, strain gcn3, hits give low values 0.987 | S. cerevisiae deletion strains, locus YKR091W, strain srl3, hits give low values 1.02 | S. cerevisiae deletion strains, locus YLL001W, strain dnm1, hits give low values 0.996 | S. cerevisiae deletion strains, locus YLL026W, hits give low values 1 | S. cerevisiae deletion strains, locus YLL041C, strain sdh2, hits give low values 1.01 | S. cerevisiae deletion strains, locus YLR027C, strain aat2, hits give low values 0.994 | S. cerevisiae deletion strains, locus YLR039C, strain RIC1, hits give low values 1.02 | S. cerevisiae deletion strains, locus YLR058C, strain SHM2, hits give low values 1.01 | S. cerevisiae deletion strains, locus YLR102C, strain apc9, hits give low values 1.03 | S. cerevisiae deletion strains, locus YLR113W, strain HOG1, hits give low values 1.01 | S. cerevisiae deletion strains, locus YLR221C, strain rsa3, hits give low values 1.01 | S. cerevisiae deletion strains, locus YLR258W, strain gsy2, hits give low values 1.01 | S. cerevisiae deletion strains, locus YLR262C, strain YPT6 (second series), hits give low values 1 | S. cerevisiae deletion strains, locus YLR262C, strain YPT6, hits give low values 1.01 | S. cerevisiae deletion strains, locus YLR268W, strain sec22, hits give low values 1.09 | S. cerevisiae deletion strains, locus YLR320W, strain mms22, hits give low values 1 | S. cerevisiae deletion strains, locus YLR330W, strain CHS5, hits give low values 1.01 | S. cerevisiae deletion strains, locus YLR342W, strain FKS1 (second series), hits give low values 0.992 | S. cerevisiae deletion strains, locus YLR342W, strain FKS1, hits give low values 1 | S. cerevisiae deletion strains, locus YLR357W, strain rsc2, hits give low values 0.997 | S. cerevisiae deletion strains, locus YLR370C, strain arc18, hits give low values 1.01 | S. cerevisiae deletion strains, locus YLR371W, strain rom2, hits give low values 1.01 | S. cerevisiae deletion strains, locus YLR384C, strain iki3, hits give low values 0.99 | S. cerevisiae deletion strains, locus YLR418C, strain cdc73, hits give low values 1.07 | S. cerevisiae deletion strains, locus YML016C, strain PPZ1, hits give low values 0.999 | S. cerevisiae deletion strains, locus YML032C, strain rad52, hits give low values 1.03 | S. cerevisiae deletion strains, locus YML120C, strain ndi1, hits give low values 1 | S. cerevisiae deletion strains, locus YML124C, strain tub3, hits give low values 1.02 | S. cerevisiae deletion strains, locus YMR058W, strain fet3, hits give low values 1.02 | S. cerevisiae deletion strains, locus YMR078C, strain ctf18, hits give low values 1.03 | S. cerevisiae deletion strains, locus YMR125W, strain sto1, hits give low values 1 | S. cerevisiae deletion strains, locus YMR129W, hits give low values 1.01 | S. cerevisiae deletion strains, locus YMR205C, strain PFK2, hits give low values 1.01 | S. cerevisiae deletion strains, locus YMR223W, strain ubp8, hits give low values 1.02 | S. cerevisiae deletion strains, locus YMR231W, strain pep5, hits give low values 1 | S. cerevisiae deletion strains, locus YMR263W, strain SAP30, hits give low values 1.03 | S. cerevisiae deletion strains, locus YMR307W, strain GAS1, hits give low values 1.01 | S. cerevisiae deletion strains, locus YNL067W, strain RPL9B, hits give low values 1.03 | S. cerevisiae deletion strains, locus YNL071W, strain lat1, hits give low values 1.02 | S. cerevisiae deletion strains, locus YNL128W, strain TEP1, hits give low values 1.03 | S. cerevisiae deletion strains, locus YNL153C, strain GIM3, hits give low values 1.03 | S. cerevisiae deletion strains, locus YNL183C, strain NPR1, hits give low values 0.899 | S. cerevisiae deletion strains, locus YNL209W, strain ssb2, hits give low values 0.989 | S. cerevisiae deletion strains, locus YNL233W, strain BNI4, hits give low values 1.02 | S. cerevisiae deletion strains, locus YNL248C, strain rpa49, hits give low values 1.06 | S. cerevisiae deletion strains, locus YNL250W, strain rad50, hits give low values 1.02 | S. cerevisiae deletion strains, locus YNL271C, strain bni1, hits give low values 1.03 | S. cerevisiae deletion strains, locus YNL298W, strain CLA4, hits give low values 1.02 | S. cerevisiae deletion strains, locus YNL307C, strain MCK1, hits give low values 1.03 | S. cerevisiae deletion strains, locus YNL322C, strain KRE1 (second series), hits give low values 1.01 | S. cerevisiae deletion strains, locus YNL322C, strain KRE1, hits give low values 1.01 | S. cerevisiae deletion strains, locus YNR049C, strain mso1, hits give low values 1 | S. cerevisiae deletion strains, locus YNR052C, strain pop2, hits give low values 1.02 | S. cerevisiae deletion strains, locus YOL006C, strain TOP1, hits give low values 1.11 | S. cerevisiae deletion strains, locus YOL012C, strain htz1 1.15 | S. cerevisiae deletion strains, locus YOL147C, strain pex11, hits give low values 1.02 | S. cerevisiae deletion strains, locus YOR001W, strain rrp6, hits give low values 1.02 | S. cerevisiae deletion strains, locus YOR061W, strain CKA2, hits give low values 1.01 | S. cerevisiae deletion strains, locus YOR069W, strain VPS5, hits give low values 0.987 | S. cerevisiae deletion strains, locus YOR070C, strain gyp1, hits give low values 1 | S. cerevisiae deletion strains, locus YOR080W, strain dia2, hits give low values 0.996 | S. cerevisiae deletion strains, locus YOR083W, strain WHI5, hits give low values 0.998 | S. cerevisiae deletion strains, locus YOR106W, strain vam3, hits give low values 0.98 | S. cerevisiae deletion strains, locus YOR136W, strain idh2, hits give low values 1.03 | S. cerevisiae deletion strains, locus YOR144C, strain elg1, hits give low values 1.01 | S. cerevisiae deletion strains, locus YOR184W, strain ser1, hits give low values 1.03 | S. cerevisiae deletion strains, locus YOR231W, strain MKK1, hits give low values 0.996 | S. cerevisiae deletion strains, locus YOR265W, strain rbl2, hits give low values 0.997 | S. cerevisiae deletion strains, locus YOR270C, strain vph1, hits give low values 1.05 | S. cerevisiae deletion strains, locus YOR290C, strain snf2, hits give low values 1.01 | S. cerevisiae deletion strains, locus YOR316C, strain cot1, hits give low values 1.03 | S. cerevisiae deletion strains, locus YPL051W, strain arl3, hits give low values 0.988 | S. cerevisiae deletion strains, locus YPL055C, strain LGE1, hits give low values 1.03 | S. cerevisiae deletion strains, locus YPL078C, strain atp4, hits give low values 1.01 | S. cerevisiae deletion strains, locus YPL106C, strain sse1, hits give low values 1.01 | S. cerevisiae deletion strains, locus YPL240C, strain hsp82, hits give low values 1.03 | S. cerevisiae deletion strains, locus YPL241C, strain CIN2, hits give low values 1.01 | S. cerevisiae deletion strains, locus YPL256C, strain CLN2, hits give low values 1.03 | S. cerevisiae deletion strains, locus YPR119W, strain clb2, hits give low values 1.01 | S. cerevisiae deletion strains, locus YPR141C, strain kar3, hits give low values 1.02 | S. cerevisiae deletion strains, locus YPR163C, strain tif3, hits give low values 1.02 | S. cerevisiae deletion strains, locus YPR167C, strain met16, hits give low values 1.02 | S. cerevisiae deletion strains, strain wtn01, hits give low values 1.02 | S. cerevisiae strains, strain wild type, hits give low values 1.02
